# Sampled rows, rich in hits. Any-hit rate of the full collection: about 3.2%.
# Nrf2 ARE act – Nrf2 pathway activation; Potency, µM (top dose mostly 46.1 µM), actives largely listed as activators; 0.31% of 410,000 active; AREc32 ARE-luciferase reporter (MCF7-derived line), luminescence, 24 h; AID 624171; further: nearly all actives have a fitted effect of over 65% in size
#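 AREc32 cells carrying an ARE-driven firefly luciferase, 1000 cells/well in OPTI-MEM with 5% FBS, dosed after overnight attachment and incubated 24 hr at 37 deg C. Steady-Glo luminescence read after 30 min at RT.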
# BRCA1 expr act – activators of BRCA1 expression. Potency, µM (titrated, usually from 46.1 µM), usual class: activators. 1.1% of 380,000 active. MCF7-BRCA1-FFLuc reporter, luminescence, 48 h; response scale: scaled: vehicle 0%, 10 µM genistein 100%; further: nearly all actives have a fitted effect of over 80% in size
#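 48 h compound treatment of MCF7-BRCA1-FFLuc cells (phenol-red free MEM, 37 °C), then 15 min with luciferase substrate and luminescence imaging.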
# Nrf2 inh – inhibitors of Nrf2 signaling; A549 ARE-Fluc reporter, luciferase luminescence, 18-24 h; 2.1% of 360,000 active; Potency, µM (top dose mostly 46 µM), most hits filed as inhibitors; further: nearly all actives have a fitted effect of over 60% in size
#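 Two sequential reads on A549 ARE_Fluc cells exposed to compound for 18-24 h: a CellTiter-Fluor fluorescence read for viability, then a luciferase luminescence read for Nrf2/ARE activity.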
# p53 reactivation – re-activators of mutant p53; H1299 p53-A138V BP100-luciferase reporter, luminescence, 24 h; Potency, µM (top dose mostly 92.2 µM), actives largely listed as activators; 0.063% of 320,000 active; AID 504706; further: nearly all actives have a fitted effect of over 45% in size
#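 H1299 (p53-null), stable ts p53-A138V + BP100-Luc; 1000 cells/well, Opti-MEM/10% FBS; cpd 4 pt, 1:5; 24 h, 37 deg C, 5% CO2; detection reagent 10 min RT; luminescence.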
# IL-2 act – activates IL-2 in a cell-based reporter assay | AID 652025 | 0.065% of 360,000 active | IL-2 activation reporter assay, cell-based qHTS; stimulated with anti-CD3/CD4/CD28 beads; in transgenic mouse T cells | activation, % (series mostly up to about 46 µM); in the data active means activation above about 50%; inconclusive means mostly about 30% to 49%
#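 Unstimulated transgenic mouse T cells, 750 per well, received compound and, after 60 minutes, anti-CD3/anti-CD4 bead plus anti-CD28 stimulation. EGFP and DsRed were quantified after 18 hours.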
# A549 viability – A549 cytotoxicity, counter-screen for Nrf2 inhibitors. A549 ARE-Fluc cells, CellTiter-Fluor viability, 18-24 h. Potency, µM (titrated, usually from 46 µM), actives largely listed as inhibitors. 0.16% of 390,000 active. AID 504648
#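 A549 ARE-Fluc cells in 5% FBS OPTI-MEM, 5000 cells/well, rested 2 h then exposed to compounds in concentration-response for 18-24 h at 37 °C. Viability by CellTiter-Fluor fluorescence (Ex 405/Em 525) after 30 min; luciferase luminescence (BugLite, 15 min, RT) read afterwards.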
# Numbers stand for hits; i = inactive; ? = inconclusive; nt = no result given; ! = repeats disagree; [ ] = another dose, or the depositor's remark. Unless noted, the call rests on the fitted dose curve; in most records, active means well fitted curve in the direction sought with a large enough effect; inconclusive means small, poorly fitted or top-dose-only effect, or another doubt; inactive means no such curve, though single readings can be large; an effect the other way counts as inactive or inconclusive.
SMILES,Nrf2 ARE act,BRCA1 expr act,Nrf2 inh,p53 reactivation,IL-2 act,A549 viability
Cc1ccc(C(=O)CSC2=C(C#N)C(c3ccco3)C3=C(CCCC3=O)N2)cc1 (stereo unspecified),i,i,?,i,i,?
O=C(CNC(=O)c1ccccc1F)Nc1ccc2c(c1)OCO2,i,7.94µM,?,?,i,i
CCOc1ccccc1Nc1nnc(SCc2nnc(-c3cc(OC)c(OC)c(OC)c3)o2)s1,i,i,16.4µM,i,i,?
COc1cccc(N2CCN(CC(=O)NC3=Nc4ccccc4N=C(C)C3c3ccccc3)CC2)c1 (stereo unspecified),i,i,?,i,i,i
Cc1ccc(-c2cc(=O)c3cc(F)ccc3[nH]2)cc1,i,i,i,?,i,i
COc1ccc(CCNC(=O)Cc2ccc(NC(=O)N3CCSc4ncccc43)cc2)cc1OC,i,nt,i,nt,nt,i
O=C(Nc1nccs1)c1ccc2c(c1)OCO2,i,8.9µM,?,?,i,i
CCc1ccc(C(=O)c2cn(Cc3ccc(F)cc3)c3cc(OC)c(OC)cc3c2=O)cc1,i,nt,i,nt,nt,21µM
N#C/C(=C\c1ccc(N2CCOCC2)o1)c1ccccc1,14µM,i,?,i,i,i
Cc1ccc(-c2c(C(=O)N/N=C/c3cccs3)nnn2-c2nonc2N)cc1,i,i,i,i,i,i
CCSC(C)CC1C/C(=N/O)c2c(CC)noc2C1 (stereo unspecified),i,i,23µM,i,i,i[1.84 µM]
CCOC(=O)c1c(C)oc2ccc(N(C(=O)c3ccncc3)S(=O)(=O)c3ccc(F)cc3C)cc12,i,nt,?,nt,nt,i
COCCN(C(=O)CSc1nnc(-c2ccc(Cl)cc2)o1)c1c(N)n(CC(C)C)c(=O)[nH]c1=O,i,i,i,i,i,i
Cc1c(/C=C/C(=O)c2ccc(C(C)C)cc2)cnn1C,i[9.22 µM],11µM,?,i,i,i
O=C(N/N=C/c1ccc[nH]1)c1ccc(O)cc1,i,i,i,i,i,i
O=C1C(=O)c2ccc(-c3ccccc3)cc2-c2ccccc21,i,i,20.6µM,i,i,nt
O=C(N/N=C/c1ccc([N+](=O)[O-])s1)c1ccncc1,?,i,?,i,i,i
CCc1nc(SCc2ccc(OC)cc2)n[nH]1,i,11.2µM,i,?,i,i
CCCCNC(=O)CN1CCN(c2ccc(NC(=O)c3ccc(OC)cc3)cc2C(=O)O)CC1,i,nt,nt,nt,nt,i
CCn1c(COc2ccccc2)nc2ccccc21,i,i,i,?,i,i
Cc1cccc(C=NOCCc2ccccc2)n1,i,10µM,?,nt,i,i
CN(C)c1ccc(-c2ccc(C3C4C=CCCC4(C)C(=O)N3Cc3ccccc3)c(F)c2)cc1 (stereo unspecified),nt,nt,?,nt,nt,i
CC1CCN(S(=O)(=O)c2ccc3c(c2)c(=O)c(C(=O)NC(C)c2ccccc2)cn3C)CC1 (stereo unspecified),i,nt,i,nt,nt,i
O=C(NCCCCCCNC(=O)c1cccs1)c1cccs1,i,i,i,i,i,i
O=c1c(/C=N/Nc2ccccc2)c(Sc2nnnn2-c2ccccc2)nc2ccccn12,i,i,i,i,90.2,i
SMILES,Nrf2 ARE act,BRCA1 expr act,Nrf2 inh,p53 reactivation,IL-2 act,A549 viability
Cc1nc(C)c(C(=O)NCCC(c2ccccc2)c2ccccc2)o1,i,i,10.3µM,i,i,i
O=C(Nc1ccccc1)OCc1cc(-c2ccccc2Cl)on1,i,8.91µM,i,?,i,i
NC(=O)c1ccccc1NC(=O)CCc1ccccc1,i,11µM,nt,?,i,i
CC1=C(C(=O)Nc2ccc(C)cc2C)C(c2ccc([N+](=O)[O-])cc2)n2ncc(C(=O)Nc3ccc(F)cc3)c2N1 (stereo unspecified),i,nt,i,nt,nt,i
CC(=O)Cn1cnc2c(sc3nc(C)cc(C)c32)c1=O,i,11µM,?,i,i,i
CCOC(=O)c1ccccc1NC(=O)Cc1ccc(OC)c(S(=O)(=O)N2CCOCC2)c1,i,i,18µM,i,i,i
Cc1cccc(Cc2c(C)nc3c(C(=O)NCc4ccco4)cnn3c2C)c1,i,i,23.1µM,i,i,?
O=C(c1ccco1)n1nc(-c2ccccc2)nc1SCc1ccccc1,i,2.8µM,?,i,i,i
CC(=O)NC(c1ccc(Cl)cc1)c1ccc2cccnc2c1O (stereo unspecified),i,i,?,nt,i,i
O=C(COc1ccccc1F)Nc1ccc2nc(SCC(=O)N3CCCC3)sc2c1,i,nt,?,nt,nt,i
O=C(Cn1cnc2ccccc2c1=O)c1ccc2ccccc2c1,i,6.3µM,?,nt,i,i
O=C(/C=C/c1ccc(OCCCF)cc1)N1CCOCC1,i,10µM,?,i,i,i
COCc1ccc(C(=O)Nc2cccc(S(=O)(=O)N(C)c3ccccc3)c2)cc1,i,i,18.4µM,i,i,i
Cn1cccc1/C=C1\SC(=O)N(c2ccccc2)C1=O,i,?,?,?,250,i
C1=Nc2ccccc2CN1c1ccccc1,i,7.1µM,?,?,i,i
O=C(O)c1ccc(/C=N\Nc2ccccn2)cc1,i,2.5µM,?,nt,i,i
CCCCOc1ccc(CSc2nc(C)[nH]c2[N+](=O)[O-])cc1[N+](=O)[O-],i,i,14.6µM,i,i,?
O=C(Nc1ccncc1)c1ccc(-c2ccccc2)cc1,i,i,2.31µM,i,i,i
COc1ccc(S(=O)(=O)NCCc2nnc3ccc(SCC(=O)Nc4cc(C)cc(C)c4)nn23)cc1,i,nt,i,nt,nt,i
Cc1ccccc1Nc1nnc(SCC(=O)c2c(N)n(C)c(=O)n(C)c2=O)s1,i,i,i,i,i,i
CCCNC(=O)c1c(NC(=O)c2ccc(C)cc2)sc2c1CCCCC2,i,nt,i,nt,nt,i
COC(=O)C(Cc1ccc(OC(=O)c2ccc(Cl)cc2)cc1)N1Cc2ccccc2C1=O (stereo unspecified),i,12.6µM,nt,i,i,i
COc1cc(OC)c2c(c1C(CCN1CCN(c3ccccc3)CC1)c1ccc(N(C)C)cc1)OC(=O)CC2c1ccc(N(C)C)cc1 (stereo unspecified),nt,nt,i,nt,nt,i

# Compound activity deposited in PubChem by National Center for Advancing Translational Sciences (NCATS).
